# Measurements from PubChem BioAssay (EPA / NIEHS).
# Records with an inconclusive call do not appear. The source made the active and inactive calls. How the source made its calls: active means hit-call score of the fitted dose curve at least 0.9, where 1 is the maximum; inconclusive means response in the unintended direction; inactive means score below 0.9.
# Target: Nuclear receptor subfamily 1 group I member 2 (Homo sapiens) (UniProt O75469)
# Assay: NVS_NR_hPXR: NovaScreen (NVS) Nuclear Receptor Binding Assay for human Pregnane X Receptor (PXR) (AID 2283365);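 further: a drop in FRET signal versus DMSO baseline means the compound binds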
# Experimental: NVS_NR_hPXR is a biochemical, single-readout assay that uses extracted gene-proteins in a cell-free assay. Measurements were taken 2 hours after chemical dosing in a 384-well plate.NVS_NR_hPXR is one of one assay component(s) measured or calculated from the NVS_NR_hPXR assay. It is designed to make measurements of fluorescent resonance energy transfer, a form of binding reporter, as detected with fluorescent resonance energy transfer signals by Time-Resolved Fluorescence Resonance Energy Transfer (TR-FRET) technology.Data from the assay component NVS_NR_hPXR was analyzed into 1 assay endpoint. This assay endpoint, NVS_NR_hPXR, was analyzed in the positive analysis fitting direction relative to DMSO as the negative control and baseline of activity. Using a type of binding reporter, loss-of-signal activity can be used to understand changes in the binding as they relate to the gene NR1I2. Furthermore, this assay endpoint can be referred to as a primary readout, because the performed assay has only produced 1 assay endpoint. To generalize the intended target to other relatable targets, this assay endpoint is annotated to the nuclear receptor intended target family, where the subfamily is non-steroidal.
# Binding assays used specific radioligands (tritiated, iodinated) with non-radioactive competitive displacement ligands in agonist or antagonist protocols (as indicated) and various reference compounds and inhibitors to titrate specific binding to receptors and transporters. Most enzyme assays (CYPs, kinases, phosphatases, proteases, HDACs) used recombinant protein and specific substrates (fluorescence mostly, some colorimetric and radioactive) and inhibitors, followed by a biochemical separation of substrate and product. All assays for the biochemical HTS were initially run in duplicate at a single concentration (10 uM for CYP450 assays and 25 uM for all others). […] Each assay was run with positive and negative controls, and concurrent controls on every plate. The follow-up (secondary) screen tested active chemical-pairs in concentration series, as well as a few additional assays not tested in the primary screen, some selected negative inactives, and several cases re-run in the concentration series for confirmatory purposes.
# Sequence of Nuclear receptor subfamily 1 group I member 2 (Homo sapiens) (O75469 whole entry, looked up): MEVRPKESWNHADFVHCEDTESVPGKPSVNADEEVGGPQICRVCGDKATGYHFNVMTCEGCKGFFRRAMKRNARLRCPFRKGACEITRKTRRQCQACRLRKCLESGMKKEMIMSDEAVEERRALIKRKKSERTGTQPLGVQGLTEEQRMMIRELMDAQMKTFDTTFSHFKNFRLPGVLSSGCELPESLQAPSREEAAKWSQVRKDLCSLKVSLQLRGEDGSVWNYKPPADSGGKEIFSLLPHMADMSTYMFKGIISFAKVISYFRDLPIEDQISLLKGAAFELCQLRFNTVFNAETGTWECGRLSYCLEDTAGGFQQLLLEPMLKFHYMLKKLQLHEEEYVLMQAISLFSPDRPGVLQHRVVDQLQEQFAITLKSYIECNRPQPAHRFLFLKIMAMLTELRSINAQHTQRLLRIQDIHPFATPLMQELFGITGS
Structure (SMILES),outcome,AC50
N#Cc1ccccc1O,inactive,–
COCCOCCC[Si](C)(O[Si](C)(C)C)O[Si](C)(C)C,inactive,–
CCCCCCCC/C=C\CCCCCCCC(=O)N(C)CC(=O)O,inactive,–
CCc1cc(Cc2cc(CC)c(N)c(CC)c2)cc(CC)c1N,inactive,–
CCCCCCCCCCCCC[N+](C)(C)Cc1ccccc1,–,3.9 µM (active)
CC(C)(C)c1cc(Cc2cc(C(C)(C)C)c(O)c(C(C)(C)C)c2)cc(C(C)(C)C)c1O,inactive,–
CCOC(OCC)OCC,inactive,–
CCCCCCCCCCCCCC[P+](CCCC)(CCCC)CCCC,–,0.0885 µM (active)
CCCCCCCC/C=C\CCCCCCCC(=O)OCC(O)CO (stereo not given),–,8.56 µM (active)
CCCCCCCCCc1ccc(OCCO)cc1,inactive,–
